# PKA-R2B act: PKA-R2B complex activation; P22694+P31323; PKA-R2B holoenzyme dissociation, Cy5-IP20 fluorescence polarization; R2B truncated from residue 108, S112A mutant; 0% DMSO only, 100% 113 µM cGMP; activation, % at 11.4 µM; 0.079% of 340,000 active; AID 504700;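 active means activation above a cutoff set at the mean over all compounds plus 3 SD, cut at about 18% in these data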;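 further: higher means more holoenzyme dissociation and a rise in polarization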
# PAFAH2 FP inh: inhibitors of human PAFAH2. inhibition, % at 3.39 µM. Q99487. 0.99% of 340,000 active. recombinant PAFAH2, FP-rhodamine activity probe, fluorescence polarization;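 active means inhibition above the mean over all tested compounds plus 3 SD, cut at about 30% in these data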;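 further: inhibitors block probe labeling of enzyme so polarization drops; 0% = enzyme with DMSO and 100% = wells lacking PAFAH2 protein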
# PAFAH1B2 FP inh: PAFAH1B2 (human) inhibition. P68402. recombinant PAFAH1B2, FP-rhodamine activity probe, fluorescence polarization. inhibition, % at 3.39 µM. 1.2% of 340,000 active. AID 492953;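 active means inhibition above the mean of all tested compounds plus 3 SD, cut at about 24% in these data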;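 further: 0% = enzyme with DMSO and 100% = wells lacking PAFAH1B2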
# Target sequence (P68402 whole entry, looked up): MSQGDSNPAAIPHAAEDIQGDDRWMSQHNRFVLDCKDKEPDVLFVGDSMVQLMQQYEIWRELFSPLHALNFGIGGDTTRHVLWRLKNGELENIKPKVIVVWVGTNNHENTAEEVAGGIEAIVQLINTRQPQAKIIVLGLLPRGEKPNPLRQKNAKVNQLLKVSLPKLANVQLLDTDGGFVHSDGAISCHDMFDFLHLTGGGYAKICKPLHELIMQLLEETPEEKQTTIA
# pPAFAH FP inh: pPAFAH (human) enzyme inhibition; Q13093; 1.5% of 330,000 active; inhibition, % at 3.39 µM; recombinant pPAFAH, FP-rhodamine probe fluorescence polarization;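 active means inhibition above the mean inhibition across the screen plus 3 SD, cut at about 25% in these data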;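 further: inhibitors block binding of the rhodamine activity-based probe so polarization drops; 0% = enzyme with DMSO and 100% = wells lacking pPAFAH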
# PKA-R1A act: activators of PKA-R1A complex; P00514+P68181; PKA-R1A dissociation, Cy5-IP20 fluorescence polarization; scaled: DMSO 0%, 113 µM cGMP 100%; activation, % at 11.4 µM; 0.083% of 340,000 active; AID 504707;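 active means percent activation above the mean of all tested compounds plus 3 SD, cut at about 19% in these data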;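 further: higher means more PKAc released from R1A so a rise in polarization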
# PAFAH1B3 FP inh: blocks human PAF acetylhydrolase 1B catalytic subunit 3; recombinant PAFAH1B3, FP-rhodamine probe, fluorescence polarization; inhibition, % at 3.39 µM; 0.28% of 340,000 active; AID 492972;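 active means inhibition above the screen-wide average of all tested compounds plus 3 SD, cut at about 25% in these data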;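 further: 0% = enzyme with DMSO only and 100% = wells lacking PAFAH1B3 protein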
# Target sequence (Q15102 whole entry, looked up): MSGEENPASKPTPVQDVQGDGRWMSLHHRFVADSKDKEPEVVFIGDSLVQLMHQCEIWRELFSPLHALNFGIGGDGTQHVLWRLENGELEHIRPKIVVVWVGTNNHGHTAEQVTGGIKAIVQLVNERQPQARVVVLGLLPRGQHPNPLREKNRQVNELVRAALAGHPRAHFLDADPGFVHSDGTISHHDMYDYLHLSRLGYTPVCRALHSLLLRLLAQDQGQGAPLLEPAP
# Numbers without * were called inactive; / = not tested or not shown. Only some compounds are listed: those with a hit (about 2.6% of all), similar ones and a draw of the others.
SMILES,PKA-R2B act,PAFAH2 FP inh,PAFAH1B2 FP inh,pPAFAH FP inh,PKA-R1A act,PAFAH1B3 FP inh
Cc1cc(C)cc(OCC(=O)OCC(=O)NC2CC2)c1,-1,1,-3,27*,-1,12
Cc1ccn2c(=O)nc(SCC(=O)N3CCCC3)nc2c1,9,4,2,5,-1,4
CC(NS(=O)(=O)c1ccccc1Cl)C1CC2CCC1C2 (stereo not drawn),-3,-9,26*,3,-9,0
NC(=S)N=Nc1c(O)[nH]c2ccc(F)cc12,-2,2,-2,-4,5,4
Cc1ccccc1NC1=C/C(=N\S(=O)(=O)c2ccc(C(=O)O)cc2)c2ccccc2C1=O,5,67*,34*,22,1,65*
Cc1c(NS(=O)(=O)c2cccc(C(=O)N3CCC(C(N)=O)CC3)c2)c(=O)n(-c2ccccc2)n1C,-5,-2,0,0,0,8
Cc1ccc(N/N=C/c2c(O)cc(C)oc2=O)cc1,7,5,6,2,-1,3
CCCCn1c(N)c(N(C(=O)CSc2nnnn2-c2ccccc2C)C2CCCC2)c(=O)[nH]c1=O,-2,0,9,/,-8,3
COc1ccc(N2CCN(S(=O)(=O)CCNC(=O)COc3ccccc3C)CC2)cc1,-1,0,5,3,-3,4
O=C(O)c1cccc(-n2c(O)c(C=C3N=c4ccccc4=N3)sc2=S)c1,-11,3,5,29*,12,5
COCC1CCN(C(=O)CC2C(=O)NCCN2Cc2cccc(Oc3ccccc3)c2)CC1 (stereo not drawn),11,5,5,0,-7,5
O=S(=O)(c1ccc(Cl)cc1)N1CCN(C(=S)Nc2ccccc2F)CC1,-4,-3,25*,-3,1,-5
COc1cc(/C=C/C(=O)OCC(=O)NC2CCCCCCC2)ccc1O,3,76*,5,27*,4,-8
CCOC(=O)c1ccccc1NC(=O)COC(=O)c1ccccc1C(=O)N(C)c1ccccc1,-3,6,1,4,-10,3
Cc1ccc(-c2csc(N(CCO)CCCn3c(C(F)(F)F)nc4ccccc43)n2)cc1,0,-6,1,2,-14,3
CC(C)(C)c1ccc(C(=O)NC(=O)COC(=O)c2ccc(Br)o2)cc1,2,3,2,3,-4,-6
O=C(CCN1CCCCC1)c1cccc(Cl)c1,8,-4,-2,/,12,6
CC(=O)C(=Nc1cccc(Cl)c1)NNc1ccccc1C,6,1,-2,11,0,5
C=CC[C@H](CC(=O)N(CCO)Cc1ccccc1)C(=O)N[C@H](COC(=O)[C@@H](CC=C)Cc1ccc(F)cc1)Cc1ccccc1,-10,-1,57*,4,-7,3
O=c1[nH]cnc2c1c(-c1ccccc1)cn2-c1cccc(Cl)c1,4,5,2,34*,13,9
CCOC(=O)C1(Cc2ccccc2)NC(c2ccccc2F)C2C(=O)N(CC)C(=O)C21 (stereo not drawn),5,0,-7,5,-9,9
CC(NC(=O)c1ccccc1NS(=O)(=O)c1ccc(CCC(=O)O)cc1)c1ccccc1 (stereo not drawn),-2,2,28*,3,-1,6
Cc1ccc(Nc2nc(-c3c(C)nc4ccccn34)cs2)cc1,0,7,6,28*,-5,9
COCc1n[nH]c(=S)n1-c1ccccc1,-10,-1,-8,-2,0,1
CC(C)c1ccc(S(=O)(=O)/N=C2\C=C(NS(=O)(=O)c3ccccc3)C(=O)c3ccccc32)cc1,-2,26,23,26*,-4,-2
SMILES,PKA-R2B act,PAFAH2 FP inh,PAFAH1B2 FP inh,pPAFAH FP inh,PKA-R1A act,PAFAH1B3 FP inh
CCCNC(=O)COc1ccc(S(=O)(=O)Nc2ccc(C)cc2)cc1,0,-5,7,30*,3,0
CC(C)(C)c1ccc(C(=O)NCCC(=O)N2CCCC2)cc1,0,-1,7,4,8,-2
CCOC(=O)C1CCN(C(=O)c2cc(S(=O)(=O)N3CCc4ccccc43)ccc2OC)CC1,-1,-2,1,5,3,3
Cc1cnc(C(=O)OCC(=O)Nc2ccc(C)c(S(=O)(=O)N3CCOCC3)c2)cn1,13,-1,3,-4,-5,14
CCC(OC(=O)c1nsc(Cl)c1Cl)C(=O)NCCc1ccccc1 (stereo not drawn),-13,-4,6,25*,-12,4
COc1ccc(C(=O)Nc2ccc(S(=O)(=O)N3CCCC3)cc2)cc1,-15,-5,4,-2,0,-1
COC(=O)[C@@H](Cc1c[nH]c2ccccc12)NC(=O)CCC(=O)c1ccc(F)cc1,2,3,7,5,-24,-3
Cc1nc2n[nH]c(N)c2c2c1CCCC2,8,11,1,3,-1,-3
COC(=O)CSc1nnc(SCc2ccc(Cl)cc2)s1,0,6,31*,6,-4,3
Cc1ccccc1NS(=O)(=O)c1ccc(OCCNS(C)(=O)=O)cc1,-6,0,-6,32*,-6,1
COc1ccc([C@H]2C(C(=O)O)=C[C@@H](C(C)(C)C)N2S(=O)(=O)c2ccccc2)cc1,7,5,9,-2,-3,1
CCC(=O)Nc1c(C#N)c2nc3ccccc3nc2n1-c1ccc(C)cc1,-4,3,3,/,11,6
CSCCC(NC(=O)c1ccco1)C(=O)NCc1ccc(F)cc1 (stereo not drawn),-9,5,5,0,-11,3
O=C(Nc1ccc(S(=O)(=O)Nc2ccc(F)cc2)cc1)c1ccc(CN2CCOCC2)cc1,-7,4,0,34*,-15,1
COc1ccc(CCNC(=O)COC(=O)c2sc(C)nc2C)cc1,4,23,1,8,7,0
CCOc1ccc(OCCC(=O)OCC(=O)NCc2ccccc2)cc1,-1,-6,-1,32*,-3,-3
C/C(=N\OC(=O)c1ccc(F)cc1)c1ccc(F)c(F)c1,-5,37*,22,3,-5,-5
Cc1c(C(=O)Nc2ccc(OC(F)(F)F)cc2)sc2nc3n(c(=O)c12)CCC3,12,4,-5,-2,-4,-3
COc1ccc(CC(=O)N/N=C(\C)c2cccc(NC(=O)C3CC3)c2)cc1,1,3,0,/,1,-8

# High-throughput results as filed in PubChem.
